# Source: PubChem BioAssay (National Center for Advancing Translational Sciences (NCATS))
# Most compounds without a hit are left out; they make up all but 19% or so of the library.
# HT1080-NT tox – kills 2HG-producing HT-1080-NT fibrosarcoma cells | HT-1080-NT fibrosarcoma viability, CellTiter-Glo ATP luminescence, 48 h | Potency, µM (highest dose often 46.1 µM), for inactives: at the highest dose activity, negative = less viability, usual class: cytotoxic | 360,000 compounds, 1.6% hits | AID 686970;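 further: NT is the 2HG producing partner of a matched IDH1 knockdown line; potency means the concentration at half of the fitted maximal effect; 0% = DMSO-treated cells and -100% = media-only wells without cells; nearly all actives have a fitted effect of over 55% in size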
#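 Compounds were tested in concentration-response format on HT-1080-NT cells for 48 hours at 37 degrees C. Cell viability came from CellTiter-Glo luminescence; curves were classified by r2, response magnitude and activity.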
# DT40 TDP1 no CPT – qHTS for Inhibitors of human tyrosyl-DNA phosphodiesterase 1 (TDP1): qHTS in cells in absence of CPT. DT40 Tdp1-/- hTDP1 cells, no CPT, ATP luminescence, 48 h. 420,000 compounds, 15% hits. Potency, µM (highest dose often 46.2 µM), inactives show top-dose activity change, negative = growth inhibition, most hits filed as inhibitors; further: potency means the concentration at half of the fitted maximal effect; nearly all actives have a fitted effect of over 55% in size
#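 Chicken DT40 Tdp1-/- cells complemented with human TDP1, screened without camptothecin (DMSO vehicle only), 400 cells/well. Compounds pin-transferred, cells incubated at 37 °C for at least 48 hr. Growth read as ATP-dependent luminescence (CellTiter-Glo, 30 min at RT).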
# HT1080 IDH1KD tx – kills HT-1080 cells with IDH1 knockdown; HT-1080 IDH1 knockdown viability, ATP luminescence, 48 h; Potency, µM (doses to about 46.1 µM), for the others: at the top dose activity, negative = toxicity, hits mostly cytotoxic; 360,000 compounds, 2% hits; AID 686971;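 further: potency means the concentration at half of the fitted maximal effect; 0% = DMSO wells and -100% = cell-free medium wells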
#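 Viability of IDH1-knockdown HT-1080 fibrosarcoma cells was assessed by CellTiter-Glo after 48 h at 37 °C with titrated compound; concentration-effect curves were classified by fit quality and response size.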
# DT40 TDP1 CPT – DT40-hTDP1 cell growth loss with CPT. chicken DT40 Tdp1-/-;hTDP1 cells + 20 nM CPT, ATP luminescence, 48 h. Potency, µM (top dose mostly 46.2 µM), without a hit: at the top dose activity change, negative = growth inhibition, actives largely listed as inhibitors. 420,000 compounds, 12% hits. AID 686979; further: potency means the concentration at half of the fitted maximal effect; nearly all actives have a fitted effect of over 55% in size
#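 Chicken DT40 Tdp1-/- cells complemented with human TDP1, 400 cells/well, exposed to compounds plus 20 nM camptothecin for at least 48 h at 37 C; viability read as ATP content by CellTiter-Glo luminescence.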
# IL-1B inflam inh – inflammasome signaling inhibition, IL-1 beta readout; AID 743279; THP-1 LPS/ATP IL-1B secretion, AlphaLISA, 16 h; active compounds read low; 360,000 compounds, 4.7% hits; activity change, % at 57.5 µM; in the data active means activity change below about -50%; inconclusive means mostly about -30% to -49%
#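 THP-1 cells pretreated 1 hr with compounds (up to 57.5 uM final), then stimulated with LPS (250 ng/mL final) plus ATP (1.25 mM final); secreted IL-1B measured by AlphaLISA after 16 hr, decreased signal indicating inhibition.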
# * = called active by the depositor; i = inactive; ? = inconclusive; . = no result given; [ ] = remark or other dose. Unless noted, the call rests on the fitted dose curve; in most records, active means well fitted curve in the direction sought with a large enough effect; inconclusive means small, poorly fitted or top-dose-only effect, or another doubt; inactive means no such curve, though single readings can be large; an effect the other way counts as inactive or inconclusive. Unless noted, on the % scale 0 is the no-effect control and ±100 the full control effect.
SMILES,HT1080-NT tox,DT40 TDP1 no CPT,HT1080 IDH1KD tx,DT40 TDP1 CPT,IL-1B inflam inh
Cc1cc(C(=O)N2CCc3ccccc3C2)c(C)o1,8.7%,?,10.3%,16.4µM*,-15.0
Cc1nc2sc(C(c3cccc(F)c3)N3CCCC(C)C3)c(O)n2n1 (configuration not stated),5.3%,-5.3%,9.1%,-20.8%,-1.6
Cc1c(C(=O)NC(C)c2ccccc2)sc2ncnc(N(C)C3CCCCC3)c12 (configuration not stated),.,?,.,6.51µM*,.
CC(C)c1ccc(C(O)c2nc3ccccc3n2C)cc1 (configuration not stated),7.4%,20.6µM*,-0.1%,20.6µM*,19.4
O=C1C2C3CC(C(Br)C3Br)C2C(=O)N1c1nccs1 (configuration not stated),5.6%,2.5%,-0.9%,-4.8%,-1.9
CCn1ccc2c(OCC(=O)Nc3ccc(C)c(Cl)c3)cccc2c1=O,.,16.4µM*,.,25.9µM*,.
CCC(=NCCc1c(C)[nH]c2ccc(OC(F)(F)F)cc12)C1=C(O)CC(c2ccccc2)CC1=O (configuration not stated),4.11µM*,5.8µM*,5.8µM*,4.61µM*,4.3
c1ccc(CNc2nc3ccccc3n2CCN2CCOCC2)nc1,22.2%,-6.1%,0.3%,-6.6%,12.5
Oc1cccc2c(CC(O)c3c[nH]c4ccccc34)ccnc12 (configuration not stated),.,11.2µM*,.,?,.
CCCCCCCCCCn1ccc(=N)cc1,?,0.0184µM*,10.3µM*,0.0058µM*,-95.1*
Cc1cc(C)c2[nH]c(C(=O)Nc3ccc(F)cc3Br)cc2c1,-0.2%,-4.2%,-2.0%,10.4%,31.3
Cc1cc(C)c(C)c(C(=O)C(=O)c2ccccc2)c1,13.0%,0.5%,24.2%,-2.4%,25.4
O=C(Nc1ccccc1C(=O)N1CCOCC1)c1ccc(Br)cc1,5.6%,0.7%,6.2%,11.2%,-6.9
CC(C)CN(C(=O)CSc1nnc(-c2ccco2)o1)c1c(N)n(Cc2ccccc2)c(=O)[nH]c1=O,-1.6%,0.5%,-0.4%,-1.9%,-14.7
COCC(C)N1CCC(n2nccc2NC(=O)CCCc2ccccc2)CC1 (configuration not stated),2.1%,8.0%,1.1%,-17.9%,-6.1
Cc1ccc(S(=O)(=O)NCCC(=O)N2CCN(c3cccc(Cl)c3)CC2)cc1C,-2.6%,?,-1.0%,14.6µM*,-1.2
Cc1cccc(C(=O)Nc2sc3c(c2C(=O)NC(C)C)CCCC3)c1,.,14.6µM*,.,?,.
Cc1ccc(CNC(=O)C(=O)NCC(c2cccs2)S(=O)(=O)c2cccs2)cc1 (configuration not stated),.,-11.2%,.,?,.
COc1ccc(OC)c(NC(=O)c2nnn(Cc3ccc(Br)cc3F)c2N)c1,-8.2%,18.4µM*,-12.9%,8.2µM*,-25.8
CN1C(=O)C(O)(c2nnc(-c3ccccc3)o2)c2ccccc21 (configuration not stated),14.6%,8.7%,15.3%,4.8%,-10.0
COc1ccc(S(=O)(=O)N2CCCC2CNC(=O)C(=O)Nc2ccc(C)cc2)cc1 (configuration not stated),-4.6%,?,2.4%,?,-23.4
Cc1ccc(C)c(OCCSc2nc3ccccc3n2CC(=O)N2CCOCC2)c1,.,?,.,-22.1%,.
CN1CCN(C(=O)c2ccc3nc(-c4ccccc4)c(-c4ccccc4)nc3c2)CC1,-14.8%,?,-20.4%,-24.3%,-15.9
Cc1csc2nc(O)c(C(=O)NCCC3=CCCCC3)c(=O)n12,0.5%,7.31µM*,0.4%,14.6µM*,-0.3
CCCN(C(=O)c1cn(-c2ccccc2)nc1-c1ccc(OC)cc1)C1CCS(=O)(=O)C1 (configuration not stated),-3.9%,-2.8%,-4.0%,-1.6%,-22.3
SMILES,HT1080-NT tox,DT40 TDP1 no CPT,HT1080 IDH1KD tx,DT40 TDP1 CPT,IL-1B inflam inh
COc1cc(C(=O)Nc2ccc3nc4n(c(=O)c3c2)CCCCC4)cc(OC)c1OC,?,23.1µM*,18.4µM*,?,26.2
O=C(Cn1cnc2ccccc21)N/N=C/c1cccs1,9.8%,-4.6%,19.9%,4.7%,4.5
Cc1ccc([N+](=O)[O-])cc1NC(=O)C[n+]1ccccc1,5.9%,6.8%,-0.9%,2.6%,2.4
Fc1ccccc1SCc1nnc(-c2ccccc2Br)o1,-2.9%,25.9µM*,-2.7%,5.8µM*,-17.5
COc1ccccc1/C=C/C(=O)Nc1ccc2c(c1)OCCO2,-23.9%,10.3µM*,?,8.2µM*,-58.1*
O=C(O)c1cc([N+](=O)[O-])ccc1N1CCCCC1,-1.0%,-5.8%,-17.7%,-1.5%,0.0
N#C/C(=C\c1ccccc1[N+](=O)[O-])C(=O)NC1CCCCC1,?,14.6µM*,18.4µM*,?,-71.5*
Nc1nc(Cl)c2ncn(C3OC(CO)C(O)C3O)c2n1 (configuration not stated),-3.1%,?,?,?,5.8
O=C(c1ccc2c(c1)N(Cc1ccc(Cl)cc1)C(=O)c1ccccc1S2=O)N1CCC(Cc2ccccc2)CC1 (configuration not stated),.,9.2µM*,.,11.6µM*,.
COc1cnc(-c2ccccn2)nc1N(C)C,?,2.91µM*,5.8µM*,?,-58.0*
COc1ccc(S(=O)(=O)N2CCCOC2CNC(=O)C(=O)NCc2ccccn2)cc1 (configuration not stated),-0.2%,-24.9%,7.1%,-3.2%,2.6
CCCCCCSc1ccc([C@H]2N[C@@](C)(C(=O)OC)[C@H]3C(=O)N(CC)C(=O)[C@@H]23)cc1,-20.2%,18.4µM*,-10.7%,23.1µM*,-25.8
COc1ccccc1-c1cc(NC=O)c2ncc(-c3ccc(S(C)(=O)=O)cc3)n2c1,-15.3%,9.2µM*,-28.8%,11.6µM*,?
O=C(Nc1nc2c(Cl)cccc2s1)c1ccc([N+](=O)[O-])o1,-4.2%,16.4µM*,1.1%,20.6µM*,-10.6
CC(C)C(NS(=O)(=O)c1ccc2c(c1)oc(=O)n2C)C(=O)NCc1ccccc1 (configuration not stated),.,2.4%,.,-12.6%,.
Cc1cccn2c(=O)c3cc(S(=O)(=O)c4ccccc4)c(=N)n(Cc4cccnc4)c3nc12,-8.9%,23.1µM*,1.0%,-28.2%,2.8
